# Assay results as given in PubChem BioAssay (NCI).
# The panel holds about 83,000 compounds, 20% with a hit somewhere; the sample as a whole holds those more often.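 Single-concentration screen, 48 h exposure, 96-well plates. Endpoint: percent growth. Below 10 = active.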 A number with no mark means an inactive call. Calls of active or inactive are those of the source.
# Assays:
# Assay in all cases: NCI-60 one-dose screen, 48 h (100 = growth as untreated, 0 = no growth, -100 = all killed)
# [1] = system: DU-145 prostate; conditions: 10 µM unless noted
# [2] = system: K-562 leukemia; conditions: 10 µM unless noted
# [3] = system: MALME-3M melanoma; conditions: 10 µM unless noted
# [4] = system: MDA-MB-231 breast; conditions: 10 µM unless noted
# [5] = system: RXF 393 renal; conditions: 10 µM unless noted
# [6] = system: SF-268 CNS; conditions: 10 µM unless noted
# [7] = system: SF-295 CNS; conditions: 10 µM unless noted
# [8] = system: SF-539 CNS; conditions: 10 µM unless noted
# [9] = system: UACC-257 melanoma; conditions: 10 µM unless noted
# [10] = system: HCT-15 colon; conditions: 10 µM unless noted
# [11] = system: HT29 colon; conditions: 10 µM unless noted
# [12] = system: SNB-75 CNS; conditions: 10 µM unless noted
# [13] = system: SNB-19 CNS; conditions: 10 µM unless noted
# [14] = system: U251 CNS; conditions: 10 µM unless noted
# [15] = system: PC-3 prostate; conditions: 10 µM unless noted
# [16] = system: SK-MEL-5 melanoma; conditions: 10 µM unless noted
# [17] = system: UACC-62 melanoma; conditions: 10 µM unless noted
# [18] = system: LOX IMVI melanoma; conditions: 10 µM
# [19] = system: SK-MEL-28 melanoma; conditions: 10 µM unless noted
# [20] = system: M14 melanoma; conditions: 10 µM unless noted
SMILES,growth [1],growth [2],growth [3],growth [4],growth [5],growth [6],growth [7],growth [8],growth [9],growth [10],growth [11],growth [12],growth [13] [%],growth [14],growth [15],growth [16],growth [17],growth [18],growth [19],growth [20] [%]
CCCCc1ccc2nc(NC(=O)OC)[nH]c2c1,-2.08% (active),-20.4% (active),48.1%,13%,20.9%,28.8%,-5.83% (active),-51.1% (active),69%,7.85% (active),12.2%,65.1%,14.7,22.2%,22.5%,-49.2% (active),41%,25.2%,58.8%,
CCOc1ccc(C(=O)O)cc1,112%,115%,118%,112%,105%,110%,94.6%,106%,104%,95.7%,103%,89.2%,112,103%,91.2%,,104%,98.7%,105%,97.5
Nc1cc(F)ccc1[N+](=O)[O-],117%,114%,108%,105%,94.3%,111%,108%,101%,118%,102%,109%,85.9%,102,106%,87.5%,,101%,100%,104%,94.4
CCOC(=O)/C(C)=C\c1ccc(OC)c(OC)c1,99.5%,87%,112%,102%,112%,98.3%,100%,101%,108%,101%,106%,92.9%,107,94%,97.5%,,101%,98%,108%,105
COc1cc(CC#N)c([N+](=O)[O-])cc1OC,109%,94.8%,111%,99.9%,112%,103%,110%,102%,103%,116%,108%,107%,109,95.8%,101%,,99.8%,102%,107%,109
Nc1ccn(C2OC(CO)C(O)C2F)c(=O)n1 (centres undefined),89.4%,83.7%,73%,89.2%,100%,86.3%,98.6%,92.2%,95.1%,95.8%,79%,79.5%,90.5,78.6%,,92.5%,77.7%,79.6%,60.5%,65.4
Cc1ccc(OC(=O)c2ccccc2)cc1,114%,101%,123%,126%,107%,108%,117%,106%,94.3%,118%,95.3%,108%,109,94.8%,105%,101%,112%,105%,120%,
CCN(CC)c1ccc2nc3ccc(N=Nc4ccc(N(C)C)cc4)cc3[n+](-c3ccccc3)c2c1,-98% (active),-4.96% (active),-54.1% (active),-46.4% (active),-87.8% (active),9.77% (active),-82.2% (active),-69.2% (active),-52.5% (active),-10.3% (active),-31.8% (active),-98.9% (active),40.3,-52% (active),6.24% (active),-97.4% (active),-59.1% (active),-91.9% (active),-36.1% (active),
OC(CBr)CCBr (centres undefined),110%,100%,85.6%,104%,109%,104%,94%,96.3%,87.8%,97.8%,105%,73.9%,97,93.3%,87.5%,101%,95.1%,96.1%,107%,
Cc1cc(Cc2ccccc2)c(O)c(Cc2ccccc2)c1,103%,82.6%,103%,91.6%,88.2%,93.4%,101%,101%,93.4%,89.8%,104%,75.5%,102,86.5%,88.3%,98.6%,71.4%,80.7%,106%,
O=S(=O)(O)C(C(I)I)S(=O)(=O)O,106%,105%,107%,126%,104%,100%,113%,99.8%,102%,110%,118%,98.3%,113,96.3%,95.7%,,110%,101%,114%,109
CN(C)Cc1ccccn1,120%,107%,98.7%,98.8%,99.5%,111%,101%,92.1%,99%,105%,97.4%,95.7%,103,99.4%,90.3%,101%,97.8%,96.3%,102%,
CN(C(=S)S(=O)(=O)C12CC3CC(CC(C3)C1)C2)c1ccccc1,95.3%,72%,108%,88.9%,111%,94.5%,105%,97.6%,87.3%,83.7%,105%,98.9%,102,108%,82.8%,101%,91.8%,81.1%,107%,
CC(=O)N(C(C)=O)c1ccc(C)cc1,107%,99.1%,97.2%,102%,104%,96.9%,93.5%,98%,110%,96%,105%,89.1%,93.8,97.6%,93.7%,95.5%,91.4%,92.1%,107%,
CC(C)c1ncc([N+](=O)[O-])n1C,122%,123%,129%,118%,115%,121%,127%,98.2%,97.2%,101%,108%,116%,111,104%,102%,114%,107%,108%,119%,
NC(=O)c1cc2c3ccccc3ccn2c1-c1ccccc1,5.57% (active),4.64% (active),86%,29.3%,25.5%,22%,4.09% (active),-19.7% (active),64.9%,4.13% (active),7.35% (active),59.9%,,16.1%,37.3%,-34.2% (active),31.7%,20%,105%,11.3
C=CCc1cc(OC)c(OC)c(OC)c1,102%,105%,109%,99%,103%,95.3%,113%,114%,99.1%,99.1%,98%,101%,103,102%,100%,,97.4%,102%,115%,103
Cc1ccc2[nH]c3ccccc3c2c1,104%,89.8%,95.2%,111%,112%,103%,103%,101%,104%,79.6%,102%,98.4%,105,96.2%,89.1%,,98.4%,97%,111%,110

SMILES,growth [1],growth [2],growth [3],growth [4],growth [5],growth [6],growth [7],growth [8],growth [9],growth [10],growth [11],growth [12],growth [13] [%],growth [14],growth [15],growth [16],growth [17],growth [18],growth [19],growth [20] [%]
Cc1[nH]c(=S)[nH]c(=O)c1C,110%,99.7%,109%,105%,115%,108%,103%,103%,92.9%,99.4%,104%,93.4%,103,92.4%,102%,100%,105%,104%,110%,
Cc1cc(CO)c(O)c(CO)c1,115%,87.3%,104%,108%,112%,105%,109%,110%,95.8%,102%,95.4%,64.4%,114,98.8%,101%,108%,104%,90.7%,108%,
O=C1C=Cc2ccccc2/C1=C/c1[nH]c(=O)[nH]c1O,54.5%,26%,23.5%,62.6%,34.2%,55.2%,28.9%,17.6%,2.03% (active),59.7%,37.7%,31.9%,34.1,29.3%,27.4%,,24%,48.8%,30.6%,22.3
CCCC(=O)c1cccs1,109%,112%,107%,104%,102%,105%,95.7%,93.7%,92.5%,100%,98%,88.5%,101,110%,89.2%,105%,95.1%,95.9%,107%,
COC1(OC)C2(Cl)C(Cl)=C(Cl)C1(Cl)C1COCC12 (centres undefined),102%,97.3%,110%,105%,103%,108%,102%,109%,63.3%,103%,99.3%,86.3%,100,103%,97.6%,102%,97.4%,107%,105%,
CCCC1OC(c2ccco2)OCC1CC (centres undefined),104%,105%,118%,102%,136%,101%,105%,106%,93.1%,97.2%,103%,84.2%,98.2,94.8%,92.5%,,91.7%,95.1%,113%,102
c1ccc(-c2ccc3ccccc3c2)cc1,106%,111%,84.1%,91%,103%,89.9%,102%,,94.7%,107%,80.8%,107%,100,92.7%,90.8%,96.4%,95.4%,95.7%,107%,103
CCCCCCCCCCCCCCCCOc1ccccc1NC(=O)CC(C)=O,92%,87.1%,117%,87.4%,107%,103%,,94.5%,117%,113%,97.9%,93.2%,104,99.3%,75.4%,96.2%,78.7%,107%,103%,109
COC(=O)c1ccccc1C(=O)c1c(C)cc(C)cc1C,104%,96.7%,99.1%,97.4%,111%,102%,102%,,99.6%,101%,93.8%,96.5%,103,91.2%,90%,101%,92.5%,102%,94.9%,108
C1CCc2onc(-c3noc4c3CCCCC4)c2CC1,118%,103%,106%,114%,139%,92.9%,99.5%,104%,107%,103%,103%,112%,98,107%,102%,101%,102%,,112%,
NC(=S)N/N=C/c1ccc(OC(=O)COc2ccccc2)cn1,26.1%,53.4%,52.2%,60%,72.2%,30.7%,111%,,90.6%,76.8%,84.1%,59.3%,74.9,42.3%,63.9%,38.4%,13.9%,19.1%,83%,15
CSCCC(NC(=O)C(Cl)Cl)C(=O)O (centres undefined),108%,97.8%,114%,99.3%,97.1%,99.1%,98.1%,96.1%,,102%,100%,85.6%,107,90.9%,89%,99.8%,95.8%,98.4%,97%,93.8
O=C(CC(CC(=O)c1ccccc1)c1ccccn1)c1ccccc1,110%,92.6%,91.5%,92.7%,111%,105%,,106%,105%,106%,95.5%,92.6%,93.3,99.3%,85.1%,95.4%,87.2%,94.2%,110%,103
CC(=O)[C@@]1(O)CC[C@H]2[C@@H]3CC[C@@H]4CC(=O)CC[C@]4(C)[C@H]3[C@@H](O)C[C@@]21C,111%,94.9%,108%,99.6%,105%,99.1%,91.9%,96.8%,,103%,100%,92.7%,103,94.8%,86.1%,99.4%,94.7%,96.7%,99.4%,93
O=c1[nH]c(=O)c2cc(Cl)cc(Cl)c2[nH]1,136%,106%,116%,107%,113%,109%,114%,99.5%,93%,107%,106%,68.2%,95,103%,93.7%,103%,96.7%,120%,124%,
CCN(CC)CCCC(C)NC(=S)N/N=C(\C)c1ccccn1 (centres undefined),42.1%,38.7%,33.5%,36.8%,49.4%,43.7%,,31.2%,57.4%,32.7%,35.8%,61.9%,45.7,37.2%,41.1%,37.8%,22.3%,39.3%,67.5%,37.2
O=C1NCC2CCCC1C2 (centres undefined),113%,106%,109%,102%,103%,103%,,111%,81.7%,104%,105%,77.2%,99.6,112%,114%,107%,105%,103%,110%,96.7
